# Data from paper PMC11062922 (Nature Chemical Biology, 2023).
# Where two headings read alike, the source gives them in different places.
# Assays:
# PRKAA1 = settings: read-out: apparent Kd, n = 1
# PRKAG1 = settings: read-out: apparent Kd, n = 1
# [1] = compound concentrations:100 nM and 1000 nM (sheet 'Lestaurtinib' of Supplementary Table 1),run:Lestaurtinib_02381_R3,Plate:MR004
# [2] = compound concentrations:100 nM and 1000 nM (sheet 'Lestaurtinib' of Supplementary Table 1),run:Lestaurtinib_02422_R1,Plate:MR006
# [3] = compound concentrations:100 nM and 1000 nM (sheet 'Lestaurtinib' of Supplementary Table 1),run:Lestaurtinib_02437_R3,Plate:MR007
substance,measurement,setting,value
Lestaurtinib,potency estimated from few doses,PRKAA1; [1],952 nM
same,potency estimated from few doses,PRKAA1; [2],741 nM
same,potency estimated from few doses,PRKAA1; [3],79.1 nM
same,potency estimated from few doses,"PRKAA1; compound concentrations:100 nM and 1000 nM (sheet 'Lestaurtinib' of Supplementary Table 1),run:Lestaurtinib_02438_R1,Plate:MR008",898 nM
same,potency estimated from few doses,"PRKAA1; compound concentrations:100 nM and 1000 nM (sheet 'Lestaurtinib' of Supplementary Table 1),run:Lestaurtinib_02438_R3,Plate:MR008",1600 nM
same,potency estimated from few doses,"PRKAA1; compound concentrations:100 nM and 1000 nM (sheet 'Lestaurtinib' of Supplementary Table 1),run:Lestaurtinib_02443_R3,Plate:MR009",762 nM
same,potency estimated from few doses,"PRKAA1; compound concentrations:100 nM and 1000 nM (sheet 'Lestaurtinib' of Supplementary Table 1),run:Lestaurtinib_02473_R2,Plate:MR010",944 nM
same,potency estimated from few doses,"PRKAA1; compound concentrations:100 nM and 1000 nM (sheet 'Lestaurtinib' of Supplementary Table 1),run:Lestaurtinib_02473_R3,Plate:MR010",74.3 nM
same,potency estimated from few doses,"PRKAA1; compound concentrations:100 nM and 1000 nM (sheet 'Lestaurtinib' of Supplementary Table 1),run:Lestaurtinib_02482_R1,Plate:MR011",1130 nM
same,potency estimated from few doses,"PRKAA1; compound concentrations:100 nM and 1000 nM (sheet 'Lestaurtinib' of Supplementary Table 1),run:Lestaurtinib_02482_R2,Plate:MR011",1490 nM
same,potency estimated from few doses,"PRKAA1; compound concentrations:100 nM and 1000 nM (sheet 'Lestaurtinib' of Supplementary Table 1),run:Lestaurtinib_02487_R1,Plate:MR012",253 nM
same,potency estimated from few doses,"PRKAA1; compound concentrations:100 nM and 1000 nM (sheet 'Lestaurtinib' of Supplementary Table 1),run:Lestaurtinib_02487_R3,Plate:MR012",737 nM
same,potency estimated from few doses,"PRKAA1; compound concentrations:100 nM and 1000 nM (sheet 'Lestaurtinib' of Supplementary Table 1),run:Lestaurtinib_02566_R3,Plate:MR014",1310 nM
same,potency estimated from few doses,"PRKAA1; compound concentrations:100 nM and 1000 nM (sheet 'Lestaurtinib' of Supplementary Table 1),run:Lestaurtinib_02572_R1,Plate:MR015",904 nM
same,potency estimated from few doses,"PRKAA1; compound concentrations:100 nM and 1000 nM (sheet 'Lestaurtinib' of Supplementary Table 1),run:Lestaurtinib_02584_R2,Plate:MR017",1310 nM
same,potency estimated from few doses,"PRKAA1; compound concentrations:100 nM and 1000 nM (sheet 'Lestaurtinib' of Supplementary Table 1),run:Lestaurtinib_02606_R2,Plate:MR019",1490 nM
same,potency estimated from few doses,"PRKAA1; compound concentrations:100 nM and 1000 nM (sheet 'Lestaurtinib' of Supplementary Table 1),run:Lestaurtinib_02624_R3,Plate:MR020",1310 nM
same,potency estimated from few doses,"PRKAA1; compound concentrations:100 nM and 1000 nM (sheet 'Lestaurtinib' of Supplementary Table 1),run:Lestaurtinib_02724_R3,Plate:MR021",883 nM
same,potency estimated from few doses,"PRKAA1; compound concentrations:100 nM and 1000 nM (sheet 'Lestaurtinib' of Supplementary Table 1),run:Lestaurtinib_02748_R1,Plate:MR024",858 nM
same,potency estimated from few doses,"PRKAA1; compound concentrations:100 nM and 1000 nM (sheet 'Lestaurtinib' of Supplementary Table 1),run:Lestaurtinib_02748_R2,Plate:MR024",956 nM
same,potency estimated from few doses,"PRKAA1; compound concentrations:100 nM and 1000 nM (sheet 'Lestaurtinib' of Supplementary Table 1),run:Lestaurtinib_02752_R1,Plate:MR025",1360 nM
same,potency estimated from few doses,"PRKAA1; compound concentrations:100 nM and 1000 nM (sheet 'Lestaurtinib' of Supplementary Table 1),run:Lestaurtinib_02752_R3,Plate:MR025",1210 nM
same,potency estimated from few doses,"PRKAA1; compound concentrations:100 nM and 1000 nM (sheet 'Lestaurtinib' of Supplementary Table 1),run:Lestaurtinib_02766_R1,Plate:MR027",1580 nM
same,potency estimated from few doses,"PRKAA1; compound concentrations:100 nM and 1000 nM (sheet 'Lestaurtinib' of Supplementary Table 1),run:Lestaurtinib_02766_R3,Plate:MR027",1320 nM
same,potency estimated from few doses,"PRKAA1; compound concentrations:100 nM and 1000 nM (sheet 'Lestaurtinib' of Supplementary Table 1),run:Lestaurtinib_02768_R1,Plate:MR028",932 nM
same,potency estimated from few doses,"PRKAA1; compound concentrations:100 nM and 1000 nM (sheet 'Lestaurtinib' of Supplementary Table 1),run:Lestaurtinib_02768_R3,Plate:MR028",921 nM
same,potency estimated from few doses,"PRKAA1; compound concentrations:100 nM and 1000 nM (sheet 'Lestaurtinib' of Supplementary Table 1),run:Lestaurtinib_02896_R1,Plate:MR030",784 nM
same,potency estimated from few doses,"PRKAA1; compound concentrations:100 nM and 1000 nM (sheet 'Lestaurtinib' of Supplementary Table 1),run:Lestaurtinib_02896_R2,Plate:MR030",1130 nM
same,potency estimated from few doses,"PRKAA1; compound concentrations:100 nM and 1000 nM (sheet 'Lestaurtinib' of Supplementary Table 1),run:Lestaurtinib_02896_R3,Plate:MR030",931 nM
same,potency estimated from few doses,"PRKAA1; compound concentrations:100 nM and 1000 nM (sheet 'Lestaurtinib' of Supplementary Table 1),run:Lestaurtinib_03172_R1,Plate:MR031",1570 nM
same,potency estimated from few doses,"PRKAA1; compound concentrations:100 nM and 1000 nM (sheet 'Lestaurtinib' of Supplementary Table 1),run:Lestaurtinib_03172_R2,Plate:MR031",1330 nM
same,potency estimated from few doses,"PRKAG1; compound concentrations:100 nM and 1000 nM (sheet 'Lestaurtinib' of Supplementary Table 1),run:Lestaurtinib_02339_R2,Plate:MR001",584 nM
same,potency estimated from few doses,"PRKAG1; compound concentrations:100 nM and 1000 nM (sheet 'Lestaurtinib' of Supplementary Table 1),run:Lestaurtinib_02339_R3,Plate:MR001",531 nM
same,potency estimated from few doses,"PRKAG1; compound concentrations:100 nM and 1000 nM (sheet 'Lestaurtinib' of Supplementary Table 1),run:Lestaurtinib_02364_R3,Plate:MR002",1000 nM
same,potency estimated from few doses,"PRKAG1; compound concentrations:100 nM and 1000 nM (sheet 'Lestaurtinib' of Supplementary Table 1),run:Lestaurtinib_02367_R3,Plate:MR003",887 nM
same,potency estimated from few doses,"PRKAG1; compound concentrations:100 nM and 1000 nM (sheet 'Lestaurtinib' of Supplementary Table 1),run:Lestaurtinib_02381_R1,Plate:MR004",712 nM
same,potency estimated from few doses,PRKAG1; [1],611 nM
same,potency estimated from few doses,"PRKAG1; compound concentrations:100 nM and 1000 nM (sheet 'Lestaurtinib' of Supplementary Table 1),run:Lestaurtinib_02407_R1,Plate:MR005",924 nM
same,potency estimated from few doses,"PRKAG1; compound concentrations:100 nM and 1000 nM (sheet 'Lestaurtinib' of Supplementary Table 1),run:Lestaurtinib_02407_R2,Plate:MR005",928 nM
same,potency estimated from few doses,"PRKAG1; compound concentrations:100 nM and 1000 nM (sheet 'Lestaurtinib' of Supplementary Table 1),run:Lestaurtinib_02407_R3,Plate:MR005",1150 nM
same,potency estimated from few doses,PRKAG1; [2],131 nM
same,potency estimated from few doses,"PRKAG1; compound concentrations:100 nM and 1000 nM (sheet 'Lestaurtinib' of Supplementary Table 1),run:Lestaurtinib_02437_R2,Plate:MR007",1340 nM
same,potency estimated from few doses,PRKAG1; [3],83.7 nM
